Source: PubChem BioAssay
AID923 – qHTS Assay for Allosteric/Competitive Inhibitors of Caspase-1: Spectroscopic Profiling in AFC Spectral Region; AID 923, 2007; compound fluorescence, AFC spectral region (405/520 nm); 1.1% of 75,000 active; Potency, µM (top dose mostly 57.5 µM), usual class: activators
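Baseline compound fluorescence (AFC region, 405 nm ex/520 nm em) taken from the intercept of kinetic reads with 50 nM caspase-1 and 5 uM Ac-WEHD-AFC; normalized to an on-plate AFC standard curve; compounds titrated up to 57 uM.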
HSD17B inh – inhibitors of human HSD17B10 dehydrogenase; recombinant HSD17B10, NADH fluorescence kinetic; 7.6% of 75,000 active; Q99714; Potency, µM (top dose mostly 57.1 µM), usual class: inhibitors;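 note: the protocol describes HADH2 (HSD17B10) and not the HSD17B4 of the title; nearly all actives have a fitted effect of over 70% in size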
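Activity followed as NADH fluorescence increase (ex 360, em 450 nm) every 30 seconds for 4 min, using final 90 uM beta-hydroxybutyryl CoA and 1 mM NAD+. Recombinant His-tagged enzyme, 20 nM, pH 9.0 Tris buffer, 15 min compound preincubation.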
HADH2 inhib – blocks human hydroxyacyl-CoA dehydrogenase type II; Q99714; recombinant HADH2, NADH fluorescence, beta-hydroxybutyryl-CoA; Potency, µM (titrated, usually from 57.1 µM), hits mostly inhibitors; 3.4% of 73,000 active; note: nearly all actives have a fitted effect of over 60% in size
Target sequence (Q99714 whole entry, looked up, one chain of several): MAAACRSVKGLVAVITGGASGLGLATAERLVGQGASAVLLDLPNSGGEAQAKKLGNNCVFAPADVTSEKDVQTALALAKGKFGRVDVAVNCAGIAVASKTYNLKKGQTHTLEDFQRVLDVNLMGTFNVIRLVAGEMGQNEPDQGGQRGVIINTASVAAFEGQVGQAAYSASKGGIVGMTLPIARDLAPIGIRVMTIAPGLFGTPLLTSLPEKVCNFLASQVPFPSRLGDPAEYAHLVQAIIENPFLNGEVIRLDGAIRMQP
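Read-out: 360 nm excitation, 450 nm emission, kinetic over 4 min. Conditions: His-tagged human HADH2 20 nM, pH 9.0 Tris with Tween-20, 1 mM NAD+, 90 uM beta-hydroxybutyryl-CoA.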
A350 autofl – compound fluoresces in the Alexa 350 spectral region. Compound autofluorescence, 340/450 nm, Alexa 350 dye-equivalents; active compounds read high. max dye-equivalent concentration, M. 11% of 59,000 active; in the data active = max dye-equivalent concentration above about 10 nM; inconclusive = mostly about 1.1 nM to 9.6 nM
4MU fluor – compounds fluorescent in 4-MU spectral region; compound autofluorescence, 340/450 nm, 4-MU equivalents; active compounds read high; max dye-equivalent concentration, M; 11% of 59,000 active; AID 589; in the data active = max dye-equivalent concentration above about 10 nM; inconclusive = mostly about 1.1 nM to 9.6 nM
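Compounds in 100 mM Tris, pH 8.0, incubated 15 min at room temperature, then fluorescence read at 340 nm excitation/450 nm emission. Signal converted to 4-MU dye-equivalent concentration using an on-plate six-point 4-MU standard curve.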
A number is an active result; – = inactive; ? = inconclusive; · = no result given; [ ] = dose if it differs, or a comment. Sampled rows, rich in hits. Any-hit rate of the full collection: about 13%. Unless noted, calls come from the whole dose curve; as a rule, active = well fitted curve in the direction sought with a large enough effect; inconclusive = small, poorly fitted or top-dose-only effect, or another doubt; inactive = no such curve, though single readings can be large; an effect the other way counts as inactive or inconclusive.

SMILES | AID923 | HSD17B inh | HADH2 inhib | A350 autofl | 4MU fluor
CCc1cc2c(NCC(=O)O)ncnc2s1 | – | – | – | – | –
Cc1cc(C(=O)CSc2nnc(Cc3ccccc3)o2)c(C)n1Cc1ccc2c(c1)OCO2 | – | 25µM | – | – | –
CC(=O)Nc1cccc(C(=O)Nc2ccccc2C(=O)O)c1 | – | – | – | – | –
CCc1ccc(O)c(N=Cc2cccc(C)c2O)c1 | – | ? | 3.2µM | · | ·
O[C@@H](c1cc(C(F)(F)F)nc2c(Cl)cc(Cl)cc12)[C@@H]1CCCCN1 | –[11.5 µM] | –[11.4 µM] | –[11.4 µM] | – | –
CC1CCN(CCc2nc3cc(NS(=O)(=O)c4ccc(F)cc4)ccc3n2C)CC1 | – | 25µM | – | 1.9e-07M | 1.8e-07M
CCOc1ccccc1N(C(=O)c1snc(C(N)=O)c1N)C(C(=O)NC1CCCC1)c1ccco1 (configuration not stated) | – | 10µM | – | 7.8e-08M | 7.4e-08M
Cc1ccc(C(C(=O)NC2CCCCC2)N(Cc2cccnc2)C(=O)C2COc3ccccc3O2)o1 (configuration not stated) | – | – | – | – | –
O=C(Nc1ccccc1)N1CCC2(CC1)CCN(C(=O)c1cnccn1)CC2 | – | – | – | ? | ?
Cc1nnc(C)c2c(C)n(Cc3ccc4c(c3)OCO4)c(C)c12 | – | 20µM | – | 2.5e-08M | 8.4e-08M
CCOC(=O)c1sc2nc(N3CCOCC3)c3c(c2c1N)CC(C)(C)N(C)C3 | – | 25µM | – | · | ·
CCCCN1CC(O)=C(c2nc3ccccc3[nH]2)C1=N | – | – | – | 1.6e-07M | 1.6e-07M
CC(=O)N[C@H](Cc1ccc(O)cc1)C(=O)O | –[11.5 µM] | –[11.4 µM] | –[11.4 µM] | – | –
Cc1nc(N2CCOCC2)c2nc(-c3ccccc3)n(CCN3CCOCC3)c2n1 | – | 25µM | – | · | ·
COc1ccc2nc(/N=C(\N)NC(=O)C(C)(C)C)nc(C)c2c1 | · | · | · | 1.9e-07M | 1.7e-07M
O=C(O)Cc1ccc(O)c(O)c1 | – | ? | 0.5µM | – | –
CCOc1ccc(-c2cc(C(=O)N/N=C/c3ccc(O)c(OC)c3)[nH]n2)cc1 | – | – | – | · | ·
CCn1c2ccc(CC(=O)O)cc2c2cc(CC(=O)O)ccc21 | – | 25µM | – | ? | ?
CCN1CCN(c2ncnc3c2sc2nc(N4CCOCC4)c4c(c23)CCC4)CC1 | – | 32µM | – | – | –
Cc1ccc(S(=O)(=O)Nc2ccc3c(c2)nc2n3CCN(Cc3ccccc3)C2)cc1 | – | ? | – | ? | ?
CC(=O)N1CCN(C)CC1 | – | – | – | · | ·
COC(=O)c1sc2nc(N3CCCCC3)c3c(c2c1N)CC(C)(C)N(C)C3 | · | · | · | 6.6e-07M | 5.9e-07M
